Measured values taken from PubChem BioAssay AID602233 (National Center for Advancing Translational Sciences (NCATS), 2012).
Among all 380,000 compounds or so, about 170 (0.045%) were called active. The call rests on the fitted dose curve; in most records, active means well fitted inhibition curve with a large enough effect; inconclusive means small, poorly fitted or top-dose-only effect; inactive means no such curve, though single readings can be large or run the other way. The sample as a whole holds a higher share of actives than the screen did.

target: Phosphoglycerate kinase, glycosomal (Trypanosoma brucei brucei) (UniProt P07378); experiment: qHTS Assay to Find Inhibitors of Phosphoglycerate Kinase; conditions: PGK/GAPDH coupled, Kinase-Glo luminescence, 60 min; series mostly up to 57.5 µM; activity change, negative = inhibition: at the top concentration; further: nearly all actives have a fitted effect of over 60% in size
Sequence (P07378 whole entry, looked up): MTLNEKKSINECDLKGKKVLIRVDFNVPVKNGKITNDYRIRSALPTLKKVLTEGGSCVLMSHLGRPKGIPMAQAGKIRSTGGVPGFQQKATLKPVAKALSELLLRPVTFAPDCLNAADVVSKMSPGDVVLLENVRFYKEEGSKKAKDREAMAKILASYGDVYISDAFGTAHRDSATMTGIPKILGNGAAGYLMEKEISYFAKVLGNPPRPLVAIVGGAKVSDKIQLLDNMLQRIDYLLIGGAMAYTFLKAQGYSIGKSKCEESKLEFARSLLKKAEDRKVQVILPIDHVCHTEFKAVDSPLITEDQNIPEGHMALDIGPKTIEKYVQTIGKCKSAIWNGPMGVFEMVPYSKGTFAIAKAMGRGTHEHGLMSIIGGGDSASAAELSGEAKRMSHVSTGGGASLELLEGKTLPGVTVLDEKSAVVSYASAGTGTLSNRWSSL
Text: Several species of the Trypanosomatidae family of parasitic protozoans cause a spectrum of diseases throughout the tropical and subtropical world. Sleeping sickness, caused by two subspecies of Trypanosoma brucei, is endemic to areas of sub-Saharan Africa, while Chagas disease, a manifestation of Trypanosoma cruzi infection, is prevalent throughout Central and South America. In addition, many species of Leishmania are responsible for a range of cutaneous and visceral diseases, causing ulcers, destructive lesions and kalaazar, a lethal infection of the viscera. Collectively, these organisms infect 30 million people worldwide (~500 million live in endemic areas), and account for ~130,000 deaths annually. Given their debilitating and prevalent nature, trypanosomatid parasites impose a heavy medical, economic and social burden on entire populations, primarily in the developing world. The problem is further exacerbated by the fact that existing treatments have progressed little in the past 50 years, and current drugs show high toxicity and poor efficacy. […] Blood-stream stages of T. brucei are entirely dependent on glycolysis as a source of ATP, and the tricarboxylic acid cycle and oxidative phosphorylation are both repressed. Glycolysis in axenically cultured T. cruzi, representing the intracellular pathogenic stage, is also essential for these parasites. […] Previous studies have shown that the glycolytic enzyme, phosphoglycerate kinase (PGK), is a viable target for drugs to kill these parasites. […] NIH Molecular Libraries Probe Production Network [MLPCN] NIH Chemical Genomics Center [NCGC] MLPCN Grant: R03 MH093212 PI Name: Malcolm Walkinshaw, University of Edinburgh
3ul of substrate/PGK buffer (columns 1,2,5-48) are dispensed into Greiner white solid bottom 1536-well assay plates; columns 3-4 receive only TEA buffer as 0x PGK controls. Compounds are then transferred via Kalypsys pin tool equipped with 1536-pin array (10nl slotted pins, V&P Scientific, San Diego, CA). Following addition of compound, 1ul of GAPDH (100nM final concentration, all columns) is added to initiate the reaction (this upstream coupling enzyme is necessary for in-well production of PGK substrate, 1,3-bisphosphoglycerate (1,3-BPG), which is unstable and not commercially available). The plates are then incubated at room temperature for 60 minutes. Kinase-Glo Plus reagent is added (2ul) and plates incubated for 10 minutes, before being transferred to a ViewLux high-throughput CCD imager (PerkinElmer) wherein single end-point measurements of luminescence are acquired using a clear filter. All reagents are diluted in an assay buffer consisting of 100mM TEA (pH 7.6), 5mM MgCl2 and 0.01% Tween-20.
On the % scale 0 is the no-effect control and ±100 the full control effect.

Activity change, negative = inhibition, inactive:
CCc1nnc(SCC(=O)Nc2cc(OC)ccc2OC)nc1CC 0.423%
CN(Cc1ccccc1)c1ncnc2onc(-c3ccc(F)cc3)c12 -9.68%
O=C(Nc1ccc(F)cc1F)c1cnn(-c2ccc(F)cc2)c1-n1cccc1 -3.35%
CCc1ccccc1NC(=O)CSc1nnc(-c2ccccc2)c(-c2ccccc2)n1 9.96%
COc1ccc(-c2cn3c(C)c(C(=O)Nc4cc(C)cc(C)c4)sc3n2)cc1 -0.686%
COc1ccccc1CNC(=O)c1ccccc1NC(=O)c1nsc2ccccc12 -6.03%
CCc1cccc(NC(=O)CN(c2ccc(C)c(C)c2)S(=O)(=O)c2ccsc2C(=O)OC)c1 -7.47%
O=C(CCC(=O)N1CC2CCCN2c2ccccc21)NCc1ccccc1Cl (configuration not stated) -2.17%
COc1ccc(S(=O)(=O)NCCSc2nnnn2-c2ccccc2)cc1 -2.3%
O=C(c1ccc(Br)cc1)N(Cc1cccs1)c1ccc(F)cc1 3.55%
COc1ccccc1CNC(=O)c1ccc(-n2c(C)cc3c2CCCC3)cc1 3.07%
Cc1ccc(NC(=O)Cn2cnc3nc4c(cc3c2=O)CCCC4)cc1Cl -6.55%
CCCCc1nn2c(=O)cc(COC(=O)c3ccc(NC(=O)c4ccccc4C)cc3)nc2s1 -1.81%
CC(=O)Nc1cc(C(=O)NCc2ccc(F)cc2Cl)ccc1Sc1ccc(Cl)cc1 8.65%
COc1cccc(NC(=O)N(Cc2cn(C)c3ccccc23)C2CCCCCC2)c1 1.22%
COC(=O)c1ccc(Cn2c(SCC(=O)N(C)c3ccccc3)nc3ccccc32)cc1 -5.74%
CCc1ccc(NC(=O)N2CCN(C(=O)c3nsc4ccccc34)CC2)cc1 6.83%
CCCCNc1ccc(-c2nc(-c3ccncc3)no2)cc1[N+](=O)[O-] -0.547%
COc1ccccc1CNC(=O)CCCn1c(=O)c2ccccc2n(CC(=O)Nc2ccc(C)cc2Cl)c1=O -9.25%
CC(C)(C)OC(=O)N1CCC(c2c(C(=O)Nc3ccc4c(c3)OCO4)cnn2-c2ccccc2)CC1 -5.35%
CCc1cccc(NC(=O)CSc2nccn2C)c1 0.152%
CN1c2ccc(Cl)cc2-c2nc(SCC(=O)Nc3cc(F)ccc3F)ncc2S1(=O)=O -1.46%
CCOc1ccc(-n2nc3ccc(NC(=O)c4ccc(OC)c(Cl)c4)cc3n2)cc1 9.53%
Cc1ccc(Cn2c(=O)n(CCCC(=O)NCc3ccccc3Cl)c(=O)c3ccccc32)cc1 -2.7%
Cc1ccc(-n2nc(CO)c(C(=O)NCCc3ccccc3)n2)cc1 -11.4%
COc1ccccc1CNC(=O)CCn1c(=O)c2ccccc2n(CC(=O)Nc2ccc(Br)cc2F)c1=O -3.68%
Cc1ccc(-c2nnc3c4ccccc4c(C)nn23)cc1NC(=O)c1cccc(Br)c1 7.56%
Cc1oc2ccc(O)c(CN3CCC(C)CC3)c2c1C(=O)Nc1ccccc1 6.18%
O=C(CSc1ncc(CO)n1Cc1ccc(F)cc1)NCc1ccco1 -6.21%
CCCS(=O)(=O)c1ncc(Cl)c(C(=O)Nc2scc(-c3ccccc3)c2C(=O)OCC)n1 -0.928%
Cc1cccc(N2CCN(c3c(CN4CCCC4)c(=O)oc4ccccc34)CC2)c1C 1.96%
Cc1ccc(C(=O)N2c3ncnn3C3(CCCCC3)[C@@H]3CCCC[C@@H]32)cc1 -3.66%
COc1cc(CNC(=O)c2cc3n(n2)CCCN(Cc2cccc(F)c2)C3=O)cc(OC)c1OC -5.91%
CCOc1ccccc1NC(=O)Cn1c(=O)n(Cc2ccco2)c(=O)c2sc3ccccc3c21 -8.83%
CCOc1ccc(NC(=O)c2c(NC(=O)Cc3ccccc3)sc3c2CCCCC3)cc1 5.92%
Cc1ccc(CNC(=O)CCNS(=O)(=O)c2ccc3c(c2)oc(=O)n3C)cc1 1.22%
O=C(CCn1c(=O)c2ccccc2n(Cc2ccc(Cl)cc2)c1=O)NCc1ccc2c(c1)OCO2 2.73%
CCOc1ccc(N(C)S(=O)(=O)c2cc(-c3cnc(C)o3)ccc2OC)cc1 2.21%
CCOc1ccccc1CNCc1c(C(=O)O)c(C)n(Cc2ccc(C)cc2)c1C -6.39%
COc1ccc2c(Sc3ccc(C)cc3)c(C(=O)NC(C)c3ccccc3)[nH]c2c1 (configuration not stated) -15.5%
Cc1nn2c(=O)cc(COC(=O)c3ccccc3NC(=O)COc3ccccc3C)nc2s1 0.156%
COc1ccc(-c2noc(CSc3nnc(-c4ccccc4)n3-c3ccc(F)cc3)n2)c(OC)c1 -0.281%
CCCN1CN=C(NS(=O)(=O)c2ccc(NC(C)=O)cc2)NC1 -8.9%
Cc1ccccc1CNC(=O)C(=O)NCC(c1cccs1)S(=O)(=O)c1cccs1 (configuration not stated) 9.59%
CCCN(CCC)CCNC(=O)c1ccc2c(c1)NC(=O)C(CS(=O)(=O)Cc1cccc(Br)c1)N2 (configuration not stated) -1.96%
O=C(Cn1c(=O)n(Cc2cccs2)c(=O)c2cccnc21)Nc1ccc(F)cc1 9.96%
Cc1ccc(CCNC(=O)c2nnc(Cc3cccc(F)c3)o2)cc1 -3.81%
COc1ccc(-c2c(C)nn3c(N4CCC(C(=O)NCCC(C)C)CC4)cc(C)nc23)cc1OC 0.974%
O=C(CC1N=C2c3ccccc3N=C(SCc3cccc(Cl)c3)N2C1=O)NCc1ccc2c(c1)OCO2 (configuration not stated) 1.41%
CCCN(CCC)C(=O)C(Cc1ccccc1)NS(=O)(=O)c1ccc2c(c1)c(=O)n(C)c(=O)n2C (configuration not stated) -0.144%
Cc1cc(C)c(/C=C/c2onc(C)c2S(=O)(=O)N2CCC(C(=O)Nc3ccc(Cl)cc3C)CC2)c(C)c1 1.64%
CCC(=O)Nc1c(C(=O)N2CCN(c3ccc(F)cc3)CC2)oc2ccccc12 3.16%
COc1ccc(C(=O)N2CCC(c3nc4ccccc4o3)CC2)cc1 3.31%
Cc1sc(C2C(C#N)=C(N)N(c3cccc(Cl)c3)C3=C2C(=O)CCC3)cc1CN1CCOCC1 (configuration not stated) 1.36%
COc1ccc(-n2c(=O)c3sc4ccccc4c3n(CC(=O)Nc3cccc(C)c3)c2=O)cc1 3.99%
COc1ccc(NC(=O)CCNS(=O)(=O)c2ccc3c(c2)CCCC(=O)N3)cc1Cl 0.351%
COc1ccc(-c2nc3nc(C)cc(C)n3c2Nc2c(C)cccc2C)cc1 -1.29%
CCCCOc1ccc(CNC(=O)c2ccc3c(c2)N(C)C(=O)C2CCCCN32)cc1 (configuration not stated) -2.79%
COc1ccc(CCNS(=O)(=O)c2cc(-c3cc(C)no3)ccc2C)cc1OC 7.73%
CCCNC(=O)c1ccc2c(c1)ncn2-c1ccc(C)cc1C -4%
CSc1ccc(NC(=O)Cn2nnnc2-c2ccccc2F)cc1 0.393%
CSc1ccc(CCNC(=O)c2cc(C)nc3c2c(C)nn3-c2cccc(F)c2)cc1 -6.82%
Cc1oc2ncnc(N3CCOCC3)c2c1C(=O)NCCc1ccccc1 -4.29%
CC1=Nc2cc(C(=O)NCc3ccc(C)cc3)ccc2Sc2ccc(Cl)cc21 1.58%
Cc1nc2ccccn2c(=O)c1NC(=O)c1c(F)cccc1F -8.58%
Cc1ccc(Cl)cc1NC(=O)CCS(=O)(=O)c1ccc(Br)s1 -2.54%
O=C(NCc1ccccc1Cl)C1=Cc2cc(Br)ccc2OC1 -7.68%
COc1cc(NS(=O)(=O)c2ccc3c(c2)OCC(C(=O)N2CCCC2)O3)cc(OC)c1 (configuration not stated) -5.79%
CCc1ccc(CNC(=O)c2cc3cc4ccc(OC)cc4nc3o2)cc1 -5.03%
Cc1ccc(O)c(NC(=O)CCS(=O)(=O)c2nc(-c3ccc4c(c3)OCO4)cc(C(F)(F)F)n2)c1 -6.86%
Cc1ccccc1CNC(=O)c1ccc(NC(=O)N2CCCCc3ccccc32)cc1 9.36%
CCOc1ccccc1NC(=O)c1ccc2c(c1)CCN2S(=O)(=O)c1ccc(C)cc1 -6.13%
COc1ccc(-c2nc(Cn3c(=O)cc(C)c4c(C)nn(-c5ccccc5)c43)c(C)o2)c(OC)c1 9.43%
CCOc1ccc(OCC)c(NC(=O)CN(c2ccc(C)cc2)S(=O)(=O)c2c(C)n[nH]c2C)c1 -0.327%
COc1ccc(OC)c(NC(=O)C2CCN(S(=O)(=O)c3ccc(C)cc3)CC2)c1 -0.994%
Cc1ccc(OCCSc2nc(-c3cccs3)nc3cc(=O)[nH]n23)cc1Cl -19.6%

outcome, inactive:
Cc1ccc(NC(=O)c2oc3ccc(S(=O)(=O)N4CCCCC4)cc3c2C)cc1Cl
COc1cccc(NC(=O)c2ccc3nc(CCc4ccccc4)oc3c2)c1
COc1ccc(C2=CC(c3ccccc3Cl)n3nc(-c4ccc(Cl)cc4)nc3N2)cc1 (configuration not stated)
O=C(Nc1nnc(C2CC(=O)N(c3ccc(Cl)cc3)C2)s1)c1ccco1 (configuration not stated)
COc1cccc(C(=O)Nc2ccc(-c3cc(C(F)(F)F)nn3-c3ccccc3)cc2)c1
CC(=O)N1CCCc2cc(S(=O)(=O)N3CCC(C(=O)NCc4ccc(F)cc4)CC3)ccc21
COc1ccc2c(c1)C=C(C(=O)NCc1cc(Br)ccc1OC)CO2
CCCN1CCN(CCCNC(=O)c2cnn(-c3ccc(C)cc3)c2-n2cccc2)CC1
CCc1ccc(NC(=O)CN2CCSc3ccc(S(=O)(=O)N4CCCC4)cc32)cc1
Cc1ccc(NC(=O)c2cn3c4c(ccc(Cl)c4c2=O)OC(C)C3)cc1C (configuration not stated)
COc1ccc(CCNC(=O)c2cn(C)c3ccc(S(=O)(=O)N(C)C4CCCCC4)cc3c2=O)cc1OC
COC(=O)c1c(NC(=O)C(C)Oc2ccc(Cl)c(C)c2)sc(C)c1C (configuration not stated)
COc1ccc(C2C(=O)N(C3CCCCCC3)CC(=O)N2CCc2ccc(Cl)cc2)cc1OC (configuration not stated)
O=C(CC(c1cccs1)N1Cc2ccccc2C1=O)Nc1ccc(F)c(F)c1 (configuration not stated)
O=C(CC1C(=O)N(c2ccccc2)C(=O)N1CCc1cccs1)Nc1ccc(F)cc1 (configuration not stated)
O=C(Nc1ccc(C(=O)OCc2cc(=O)n3nc(C4CC4)sc3n2)cc1)c1ccc(F)cc1
COc1ccc(Cn2c(=O)c3oc4ccccc4c3n(CC(=O)Nc3ccc(F)cc3F)c2=O)cc1
CCOc1ccc(C2CC(=O)c3c([nH]c(C(=O)OCc4ccccc4)c3C)C2)cc1 (configuration not stated)
O=C(/C=C/c1cn(CC(O)CN2CCc3ccccc32)c2ccccc12)c1ccc(Br)cc1 (configuration not stated)
Cc1cc(Br)ccc1NC(=O)Cn1cnc2sc(C)c(S(=O)(=O)N3CCN(C)CC3)c2c1=O
Cc1ccc(-c2nc(Cn3c(=O)cc(-c4ccccc4)c4c(C)nn(C)c43)c(C)o2)cc1
